These results are taken from ChEMBL document CHEMBL4513216, “Probing the Open Global Health Chemical Diversity Library for Multistage-Active Starting Points for Next-Generation Antimalarials” (ACS Infect Dis, 2020).

In all, about 69,000 compounds went through this assay and about 8,600 (12%) showed an effect of 50% or more. The sample holds strong results, similar compounds and a random draw of the others, so the mix is not that of the screen.

For the experiment, the system named is Plasmodium berghei. The experiment can be described thus: Screen against P. berghei liver stage (PbLuc), transformed with Luciferase, at 10uM. As to conditions: tested at 10 uM. Type of experiment: functional, HepG2.
On to `O=C1CCN(Cc2cnc3c(-c4ccccc4)cnn3c2)CCN1`, for which the INHIBITION is 29.2%. The result for `O=C(Nc1cc(CSCCO)ccn1)c1ccc(Cl)o1` reads 38.3%; that for `COCCOCC(=O)N1C[C@@H]2CC[C@H](Oc3ccccc3Cl)[C@@H]2C1`, 40%. The result for `Cc1nnc(NC(=O)NC2CCCc3c2cnn3CCO)s1` (centres undefined) reads 38%; that for `O=C(NCCCO)c1cnc(-c2ccccc2)nc1O`, 48.5%. As to `Cc1ccc(CNC2CC3(CCN(CCO)CC3)c3ccccc32)s1` (centres undefined), the INHIBITION is 60.2%. The same measure for `O=C(C[C@@H]1COC[C@H]2CN(C(=O)c3cccnc3)C[C@@H]12)N1CCOCC1`: -81.1%; for `COCCC(=O)N(C)CCC1=CCN(C)CC1`: -6.274%. The same measure for `O=C(CSc1nnc(N2CCOCC2)s1)NCc1cccs1`: -21.5%; for `Cc1nc(C2CCCN2CC(=O)Nc2c(C)n[nH]c2C)no1` (centres undefined): 27.8%; for `N#Cc1ccc(C(=O)N2CCn3c(Cn4cccn4)cnc3C2)cc1`: 7.11%. With `CCCS(=O)(=O)N1CCO[C@H]2[C@@H](Oc3cccnc3)CC[C@@H]21`, the INHIBITION was 10.5%. The result for `Cc1cc(C(F)(F)F)n2nc(C3CCCN3C3CCSCC3)cc2n1` (centres undefined) reads 5.535%; that for `O=C(O)[C@]12CCCN(CC3CCOC3)C[C@H]1CN(c1ncccn1)C2` (some centres undefined), 53.9%. The result for `O=C1NC[C@H]2CN(Cc3ccccn3)CCN12` reads -17.2%; that for `CC(C)(C)OC(=O)NC1CCCN(Cc2cccs2)C1` (centres undefined), 16.5%; that for `CCN(CC)CCCNC(=O)C(C)n1cc(Br)cn1` (centres undefined), -1.33%. The same measure for `CC(=O)N1CCCN(c2cc(C3CN(C)CCO3)nc(C)n2)CC1` (centres undefined): 36.4%; for `CC(C)N1CCCn2nc(C(=O)NCCc3ccccn3)cc2C1`: 57.2%; for `O=C1CC(NCc2cnc(N3CCCC3)nc2)CN1c1ccccc1` (centres undefined): 43.9%. In the case of `Cc1nc(C)n(CC2CN(c3ncccc3C#N)CCO2)n1` (centres undefined), the INHIBITION is listed as -14.7%. The same measure for `COC(=O)c1cccn1C1CCN(S(=O)(=O)c2ccccc2)CC1`: 19.5%; for `CN(C1CCN(c2ccccn2)CC1)S(=O)(=O)c1ccc(F)cc1`: 8.13%; for `COc1c(CNC2CCCc3ccccc32)c(C)nn1C` (centres undefined): 37.9%.

As for `CN(C)C(=O)NCc1nnn2c1CN(CC1CCOCC1)CCC2`, the INHIBITION turned out to be -51%. The result for `CC(=O)c1ccc(C(=O)NCc2cccnc2N2CCCC(O)C2)s1` (centres undefined) reads 69.7%. The same measure for `Oc1cc(CNCCN2CCCCC2)nc2c(F)cccc12`: 13.7%; for `Cc1cc(C2CCC2)nc(NCC(C)(C)N2CCCC2)n1`: 57.2%. The result for `CC(C)NC(=O)CNC(=O)c1csc(Cc2ccccc2F)n1` reads -20.6%. For `CC(=O)N1CCc2nc(C3CCN(c4ncccn4)C3)ncc2C1` (centres undefined), the INHIBITION was -0.902%. The same measure for `CC(C)CN1CCC(NCCNc2cccnc2)CC1`: 52.7%.

In the case of `CCNC(=O)[C@@H]1C[C@H](NC(=O)c2cc(=O)[nH]c3ccc(C)cc23)CN1C`, the INHIBITION is 29.4%. The same measure for `Cc1ccc(C(N)c2cccc(S(C)(=O)=O)c2)c(C)c1` (centres undefined): -24.2%; for `COc1ccc(C(=O)N2CC[C@](C)(O)[C@H](C)C2)cc1N1CCOCC1`: 54.4%.
